Measurements: the supplement of paper PMC6555819

Legend:
Experiment in all cases: PBM binding z-score (relative to random genomic background probes); higher = stronger binding; sequences stand for … in GC…GCGATTGACAGCGTAGAATGAAGG
[1] = test system: FXR:RXRa (NR concentration 270 nM, RXRa partner concentration 90 nM)
Method in brief: (§1)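 Regression normalization was applied to scanned fluorescence from custom Agilent 4×180K protein-binding microarrays. Before scanning, arrays were incubated 1 h with ligand-free nuclear receptor dimers, and binding was detected with antibodies against each partner (one per run). Binding z-scores use the random background probes as reference.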

[2] = test system: LXRa:RXRa (NR concentration 270 nM, RXRa partner concentration 90 nM)
Method in brief: as §1

[3] = test system: LXRa homodimer (NR concentration 270 nM)
Method in brief: as §1

[4] = test system: LXRb:RXRa (NR concentration 270 nM, RXRa partner concentration 90 nM)
Method in brief: as §1

[5] = test system: LXRb homodimer (NR concentration 270 nM)
Method in brief: as §1

[6] = test system: PPARa:RXRa (NR concentration 270 nM, RXRa partner concentration 90 nM)
Method in brief: as §1

[7] = test system: PPARg:RXRa (NR concentration 180 nM, RXRa partner concentration 90 nM)
Method in brief: as §1

[8] = test system: PPARg:RXRa 270nM:90nM, anti-RXR (NR concentration 270 nM, RXRa partner concentration 90 nM)
Method in brief: as §1

[9] = test system: PPARg:RXRa 30nM:10nM, anti-RXR (NR concentration 30 nM, RXRa partner concentration 10 nM)
Method in brief: as §1

[10] = test system: PPARg:RXRa 90nM:30nM, anti-RXR (NR concentration 90 nM, RXRa partner concentration 30 nM)
Method in brief: as §1

Sequence	PBM binding z-score [1]	PBM binding z-score [2]	PBM binding z-score [3]	PBM binding z-score [4]	PBM binding z-score [5]	PBM binding z-score [6]	PBM binding z-score [7]	PBM binding z-score [8]	PBM binding z-score [9]	PBM binding z-score [10]
CGAACCAGGTCAGAACAGGACAGTGAAGGATGAT	2.83	1.68	0.0841	0.939	-0.216	2.43	2.14	1.88	0.485	1.32
GCGACTGGGGCATCATCAGGTTACCATAACTTAA	0.261	0.0527	0.169	1.57	-0.509	1.46	1.1	0.894	-0.0999	0.381
CCGATTAGTTGACCATAAGGGCAACCGAAGCTCG	0.669	0.102	-0.113	0.217	-0.191	0.52	0.357	0.312	-0.22	0.0545
ATATGTAGGTTACATACGGGTCATTCAGGCTATG	2.41	4.56	1.98	2.83	0.718	4.43	6.06	4.92	2.62	4.19
GCTAGCAGGCCATTTGGGTCACTTAATGACGGGC	0.0717	-0.185	-0.464	-0.142	-0.905	1.16	0.67	0.681	-0.515	0.00792
CCTACTGGGCCGAAGGTCATTGATTCCAATGCTC	2.23	2.47	1.02	2.44	-0.461	4.85	9.28	9.02	8.18	10.3
CAAACTAGGTCAAGGGCAAAGTCGGTTTGTGCCA	3.97	3.12	0.592	2.17	0.2	5.38	9.21	8.06	6.95	8.38
CCTAGGAGGCCAATCTGGGTCACTCAAGGCTTGA	1.29	2.42	-0.439	1.35	-1.2	3.35	2.59	2.49	0.067	1.85
CCTACTGGGCCAAAAAGGTCATTAATGCCGATAA	2.98	3.74	2.97	4.21	0.494	4.39	2.98	3.7	1.44	2.96
CGAACTAGGTCATCCAGGAGAGTGAATACATTGA	3.98	2.66	0.805	1.98	-0.132	4.89	7.72	6.23	3.86	5.76
GCGACTGGGGCAAAGCAGTTTACCATAAGGTTGG	-0.303	-0.296	-0.507	-0.071	-1.21	0.822	1.17	1.31	-0.433	0.756
TCGAGTAGGTTAGTCGGGTCATTCAGCCAACATA	1.62	1.62	0.312	1.98	-0.941	3.14	1.39	2.4	1.36	1.95
TCTTGTAGATCAAAGGTTTAGAAAGCCGAAGCCT	0.668	0.408	-0.116	0.454	-0.505	1.63	3.22	5.08	4.18	5.48
CCTGCTAGGTCAATGGTCACCTAAAGCAGCTCGC	3.09	2.46	0.104	1.86	-0.189	3.68	5.66	5.88	3.3	5.26
ACAGACAGGTGAAGAAGGTAACTCAGGCTATCAT	0.248	0.203	-0.161	0.234	-0.276	0.721	0.796	0.34	0.0156	-0.0588
TCTGCTAGGTCAACGATGGTCAGGTAATCTGCTA	3.43	2.96	0.163	1.53	-0.249	3.19	2.74	3.06	2.01	2.65
GTACCAAGGTGAATAGGTCATTGATGAGTAGGCG	2.6	2.66	1.28	2.14	-0.295	3.87	3.39	3.52	1.55	2.85
CAAACTAGGTCAAGGTCCAAGTCGGTTTGTGCCA	3.75	2.44	0.225	1.55	-0.00943	5.05	8.9	7.5	6.37	7.89
CGTCCAAGGTCATAGGAGGTCAGTGATGACAGAT	7.57	7.22	5.1	5.96	1.02	5.77	5.63	5.82	2.23	4.02
CTACCAAGGTGAACAGGGTCGTTGATTACTATTC	1.07	0.788	-0.0558	1.58	-0.226	2.32	1.23	1.38	0.0525	0.997
CCTACTGGGCCAAAAAGGTCCTTGATGCCGATAA	-0.386	-0.565	-0.584	-0.39	-0.811	0.631	0.195	0.889	-0.0812	0.211
GCTAGTTGGTCATTAAAAGGTCACACACCGGTCG	3.71	4.83	6.37	4.7	1.12	4.31	1.92	3.77	1.5	2.68
ATCTCGAGGTAACCAAGTTCAGTGAATGCCGAAC	0.65	1.14	0.25	0.608	-0.105	1.25	0.211	0.361	-0.167	0.304
